Laboratory results from PubChem BioAssay AID1508602 (The Scripps Research Institute Molecular Screening Center, 2020).
About 6,800 (1%) of roughly 650,000 compounds were called active. Rule as the data show it: active = activation above about 4.9%; inactive = the rest. Many of the other results were omitted from the sample, so actives are more common in it than they were.

Biological target: G-protein coupled receptor 151 (Homo sapiens) (UniProt Q8TDV0)
Assay: activates the human receptor GPR151, primary screen, cell-based, PathHunter beta-arrestin, luminescence (AID 1508602);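 also: 0% = median of compound wells and 100% = cells with positive control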
Details: PathHunter beta-arrestin GPR151 cells, at 11.2 µM, stronger effect = higher value

G-protein coupled receptor 151 (Homo sapiens), sequence (Q8TDV0 whole entry, looked up): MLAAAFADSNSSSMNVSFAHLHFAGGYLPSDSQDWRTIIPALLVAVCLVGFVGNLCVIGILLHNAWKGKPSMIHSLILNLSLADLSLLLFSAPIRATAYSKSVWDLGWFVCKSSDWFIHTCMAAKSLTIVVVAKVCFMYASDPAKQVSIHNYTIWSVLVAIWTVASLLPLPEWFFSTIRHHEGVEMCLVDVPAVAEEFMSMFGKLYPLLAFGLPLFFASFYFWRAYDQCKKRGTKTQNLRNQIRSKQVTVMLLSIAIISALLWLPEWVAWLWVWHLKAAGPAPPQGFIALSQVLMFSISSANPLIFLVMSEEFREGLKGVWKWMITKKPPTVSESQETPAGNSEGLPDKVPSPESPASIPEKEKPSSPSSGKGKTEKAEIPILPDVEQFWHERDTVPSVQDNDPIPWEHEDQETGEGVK

Row | Compound | activation
1 | COc1ccccc1N1CCN(C(CNC(=O)Oc2ccccc2)c2cccnc2)CC1 (stereo not given) | 9.52% (active)
2 | O=C(Cc1cccs1)N1CCN(Cc2nnnn2-c2ccc(F)cc2)CC1 | 1.07% (inactive)
3 | CCOC(=O)C1=C(C)OC(N)=C(C(=O)OC)C12C(=O)Nc1ccc(Br)cc12 (stereo not given) | -0.299% (inactive)
4 | O=C(O)C1C2CC3CC(C2)CC1(n1ncc(NC2CCCC2)c(Cl)c1=O)C3 (stereo not given) | 1.35% (inactive)
5 | COc1ccc(CCNCc2ccc(O)cc2)cc1 | 1.2% (inactive)
6 | C=CCOC(=O)C1=C(C)OC(N)=C(C(=O)OCC)C12C(=O)N(CC=C)c1ccccc12 (stereo not given) | -0.446% (inactive)
7 | C=CCN1C(=O)NC(=O)/C(=C/c2ccc(O)c(OC)c2)C1=O | -0.157% (inactive)
8 | COc1cc(NC(=O)CCc2nc(C3=CCN(C)CC3)no2)cc(OC)c1OC | -0.399% (inactive)
9 | CC(C)c1ccc(NC(=O)c2cc3cccnc3n(Cc3ccc(F)cc3)c2=O)cc1 | 1.47% (inactive)
10 | O=c1cccc2n1CC1CC2CN(Cc2ccc(F)cc2)C1 (stereo not given) | 1.89% (inactive)
11 | Cc1cc(Cl)ccc1C(=O)C1CCCN(Cc2ncc[nH]2)C1 (stereo not given) | -0.596% (inactive)
12 | COc1cc(Br)cc(CN2CC3CC(C2)c2cccc(=O)n2C3)c1O (stereo not given) | -0.476% (inactive)
13 | CCOC(=O)C1=C(N)OC2=C(C(=O)CCC2)C12C(=O)Nc1ccc(Br)cc12 (stereo not given) | 9.15% (active)
14 | COc1ccccc1N1CCN(Cc2cccc(O)c2)CC1 | 0.277% (inactive)
15 | COc1ccccc1N1C(=O)NC(=O)/C(=C\c2ccc(Cl)cc2Cl)C1=O | 0.657% (inactive)
16 | COc1cc(/C=C2\C(=O)NC(=O)N(c3ccccc3)C2=O)ccc1O | 8.77% (active)
17 | O=C(NCC(c1cccnc1)N1CCN(c2ccccc2)CC1)Oc1ccccc1 (stereo not given) | 0.68% (inactive)
18 | Cc1ccc(Cc2nc[nH]c2C)cc1 | 0.705% (inactive)
19 | CCOC(=O)C1=C(N)Oc2n[nH]c(C)c2C12C(=O)Nc1ccc(Br)cc12 (stereo not given) | 0.383% (inactive)
20 | CC[n+]1c(/C=C/C=C2\N(C)c3ccccc3C2(C)C)n(-c2ccccc2)c2ccc(Cl)cc21 | 5.9% (active)
